# Reference: PubChem BioAssay (EPA / NIEHS)
# Activity calls are given as the source filed them. How the source made its calls: active means hit-call score of the fitted dose curve at least 0.9, where 1 is the maximum; inactive means score below 0.9.
# Experiments:
# [1] = ATG_E_Box_CIS: Attagene CIS-FACTORIAL HepG2 Assay for human Enhancer Box (E-box) (AID 2282936); conditions: HepG2 E-box cis-reporter transcription, actives raise or lower the signal
# Method in brief: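 Endogenous transcription factor activity was sensed in human HepG2 liver cells through transfected cis-promoter reporter units. After 24 h of dosing, total RNA was reverse-transcribed and reporter cDNA resolved by capillary electrophoresis.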
# [2] = ATG_M_61_CIS: Attagene CIS-FACTORIAL HepG2 Assay for M61 Transcription Factor (Internal Marker) (AID 2282937); conditions: HepG2 Attagene CIS-FACTORIAL M61 internal marker reporter; actives raise or lower the signal
# Method in brief: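 Using transiently transfected HepG2 liver cells, reporter transcript levels were assessed 24 h post-dosing by RT-PCR and capillary electrophoresis. Changes in either direction were fitted relative to DMSO controls.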
# [3] = ATG_EGR_CIS: Attagene CIS-FACTORIAL HepG2 Assay for human Early Growth Response 1 (EGR1) (AID 2282938); conditions: HepG2 Attagene CIS-FACTORIAL EGR reporter mRNA; actives raise or lower the signal
# Method in brief: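 Fluorescent capillary-electrophoresis signal of reporter cDNA fragments serves as read-out. HepG2 cells bear transiently transfected cis-promoter reporter units and are exposed 24 h; gain- or loss-of-signal is fitted against DMSO.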
# [4] = ATG_M_19_CIS: Attagene CIS-FACTORIAL HepG2 Assay for M19 Transcription Factor (Internal Marker) (AID 2282939); conditions: HepG2 Attagene CIS-FACTORIAL M19 internal marker reporter; actives raise or lower the signal
# Method in brief: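 HepG2 cells transiently transfected with cis-regulated multiple reporter transcription units were dosed for 24 h; reporter mRNA was quantified by RT-PCR, 6-FAM primer-extension labelling, HpaI digestion and capillary electrophoresis, with bidirectional fitting against DMSO baseline.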
# [5] = ATG_ERE_CIS: Attagene CIS-FACTORIAL HepG2 Assay for Estrogen Response Element (ERE) (AID 2282940); conditions: HepG2 ERE cis-reporter, Attagene RNA transcript; actives raise or lower the signal
# Method in brief: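 HepG2 cells transiently transfected with cis-promoter-driven multiplexed reporter transcription units report endogenous TF activity. After 24 h compound exposure, reporter mRNA is quantified by RT-PCR with capillary electrophoresis fluorescence; bidirectional fitting versus DMSO baseline.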
# [6] = molecular target: Hepatocyte nuclear factor 3-beta (Homo sapiens) (UniProt Q9Y261); test: ATG_FoxA2_CIS: Attagene CIS-FACTORIAL HepG2 Assay for human Forkhead box A2 (FOXA2) (AID 2282942); conditions: HepG2 cis-reporter transcription factor activity, 24 h; actives raise or lower the signal
# Method in brief: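 Fluorescence signal of reporter cDNA fragments, separated by capillary electrophoresis, reflects endogenous transcription factor activity in transfected HepG2 after 24 h. Both increases and decreases fitted against DMSO.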
# [7] = ATG_FoxO_CIS: Attagene CIS-FACTORIAL HepG2 Assay for human Forkhead box O (FoxO) (AID 2282943); conditions: HepG2 Attagene cis-reporter, FoxO element, mRNA; actives raise or lower the signal
# Method in brief: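 Values reflect reporter mRNA induction or loss in HepG2 cells 24 h post-dosing, fitted bidirectionally with DMSO as negative control and baseline. Detection used RT-PCR and fluorescence capillary electrophoresis.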
# [8] = ATG_GATA_CIS: Attagene CIS-FACTORIAL HepG2 Assay for human GATA Binding Protein (AID 2282944); conditions: HepG2 GATA cis-element reporter, Attagene multiplex mRNA; actives raise or lower the signal
# Method in brief: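 HepG2 cells transiently transfected with multiplexed cis-element reporter units reflecting endogenous transcription factor activity; reporter mRNA measured after 24 h dosing by RT-PCR, 6-FAM labeling, HpaI digestion and capillary electrophoresis. Bidirectional fitting versus DMSO baseline.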
# [9] = ATG_GLI_CIS: Attagene CIS-FACTORIAL HepG2 Assay for human Zinc Finger Protein GLI1 (AID 2282945); conditions: HepG2, Attagene cis-factorial reporter mRNA, GLI element; actives raise or lower the signal
# Method in brief: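 HepG2 cells transiently transfected with cis-promoter multiplexed reporter units report endogenous transcription factor activity. After 24 h chemical exposure, reporter mRNA was quantified by RT-PCR, 6-FAM labelling, HpaI digestion and capillary electrophoresis, with bidirectional fitting against DMSO.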
# [10] = ATG_ISRE_CIS: Attagene CIS-FACTORIAL HepG2 Assay for human Interferon Regulatory Factor 1 (IRF1) binding to an Interferon-Stimulated Response Element (ISRE) (AID 2282948); conditions: HepG2 ISRE cis-reporter (Attagene), mRNA transcription readout; actives raise or lower the signal
# Method in brief: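 Uses HepG2 liver cells transfected with cis-regulated reporters and measures mRNA 24 h post-dosing through RT-PCR, primer-extension labelling and capillary electrophoresis, with DMSO as negative control.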
# [11] = ATG_M_32_CIS: Attagene CIS-FACTORIAL HepG2 Assay for M32 Transcription Factor (Internal Marker) (AID 2282949); conditions: HepG2 Attagene cis-factorial M32 reporter, mRNA; actives raise or lower the signal;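 further: background control marker of the multiplexed CIS panel rather than a real target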
# Method in brief: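 HepG2 transfectants (cis-regulated reporter transcription units) dosed 24 h. Reporter mRNA by RT-PCR plus CE, analysed as gain or loss relative to DMSO.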
# [12] = ATG_M_06_CIS: Attagene CIS-FACTORIAL HepG2 Assay for M06 Transcription Factor (Internal Marker) (AID 2282950); conditions: HepG2 Attagene CIS-FACTORIAL M06 internal marker reporter; actives raise or lower the signal
# Method in brief: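 HepG2 cells transiently transfected with cis-regulated multiple reporter transcription units were exposed to chemical for 24 h; reporter mRNA was quantified by RT-PCR, 6-FAM primer labelling, HpaI digestion and capillary electrophoresis, fitted bidirectionally against DMSO.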
# [13] = molecular target: Hypoxia-inducible factor 1-alpha (Homo sapiens) (UniProt Q16665); test: ATG_HIF1a_CIS: Attagene CIS-FACTORIAL HepG2 Assay for human Hypoxia Inducible Factor 1 (HIF1A) (AID 2282951); conditions: HepG2 Attagene cis-factorial HIF1a reporter transcription; actives raise or lower the signal
# Method in brief: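 Endogenous-TF cis reporter readout, human HepG2 cells, 24 h incubation; mRNA detected via RT-PCR and capillary electrophoresis fluorescence; DMSO-normalised bidirectional fitting.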
# [14] = molecular target: Hepatocyte nuclear factor 6 (Homo sapiens) (UniProt Q9UBC0); test: ATG_HNF6_CIS: Attagene CIS-FACTORIAL HepG2 Assay for human Hepatocyte Nuclear Factor 6 (HNF6) (AID 2282952); conditions: HepG2 Attagene cis-factorial HNF6 reporter transcription; actives raise or lower the signal
# Method in brief: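 Using cis-element reporters in HepG2 liver cells, the assay tracks endogenous factor-driven transcription 24 h post-dosing. Signal comes from 6-FAM-labelled, HpaI-digested RT-PCR fragments, with gain or loss scored against DMSO.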
# [15] = molecular target: Heat shock factor protein 1 (Homo sapiens) (UniProt Q00613); test: ATG_HSE_CIS: Attagene CIS-FACTORIAL HepG2 Assay for human Heat Shock Transcription Factor 1 (HSE) (AID 2282953); conditions: HepG2 HSE cis-reporter, Attagene RNA transcription; actives raise or lower the signal
# Method in brief: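 HepG2 cells transiently transfected with multiple reporter transcription units under cis-regulatory promoter control, measuring endogenous transcription factor activity. After 24 h chemical exposure, reporter mRNA quantified by RT-PCR, fluorescent labelling, HpaI digestion and capillary electrophoresis; bidirectional fit versus DMSO.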
# [16] = ATG_MRE_CIS: Attagene CIS-FACTORIAL HepG2 Assay for human Metal Responsive Element (MRE) (AID 2282954); conditions: HepG2 MRE cis-reporter transcription, Attagene multiplex; actives raise or lower the signal
# Method in brief: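 Cells were transfected with cis-promoter reporter transcription units, then dosed for 24 h. RNA was reverse-transcribed, amplified, fluorescently labelled and resolved by capillary electrophoresis, and activity was fitted in both directions relative to DMSO.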
# [17] = ATG_Ets_CIS: Attagene CIS-FACTORIAL HepG2 Assay for human Erythroblast Transformation Specific (ETS) (AID 2282941); conditions: HepG2 ETS cis-reporter transcription, actives raise or lower the signal
# Method in brief: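 Bidirectional fit versus DMSO of reporter mRNA signal, detected by RT-PCR and capillary electrophoresis in HepG2 cells transiently transfected with cis-element reporters and dosed 24 h.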
# [18] = ATG_PBREM_CIS: Attagene CIS-FACTORIAL HepG2 Assay for human Phenobarbital-responsive Enhancer Module (PBREM) (AID 2282955); conditions: HepG2 PBREM cis-reporter, Attagene multiplexed transcription; actives raise or lower the signal
# Method in brief: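 Readout: reporter mRNA, fluorescent RT-PCR fragments separated by capillary electrophoresis. System: HepG2 transiently transfected with cis-regulated reporter units. Exposure: 24 h. Analysis: bidirectional, DMSO baseline.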
# [19] = molecular target: Bile acid receptor (Homo sapiens) (UniProt Q96RI1); test: ATG_IR1_CIS: Attagene CIS-FACTORIAL HepG2 Assay for human Nuclear Receptor Subfamily 1 Group H Member 4 (NR1H4), IR1 submotif (AID 2282946); conditions: IR1 reporter transcription, actives raise or lower the signal
# Method in brief: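 Readout: reporter transcript levels by RT-PCR with fluorescent capillary electrophoresis, from HepG2 cells transiently transfected with multiplexed cis-regulated reporters and dosed 24 h. Gain- or loss-of-signal fitted versus DMSO negative control.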
# [20] = ATG_GRE_CIS: Attagene CIS-FACTORIAL HepG2 Assay for human Glucocorticoid Response Elements (GRE) (AID 2282947); conditions: HepG2 GRE cis-reporter, Attagene multiplex mRNA; actives raise or lower the signal
# Method in brief: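 Cells (HepG2) bearing transfected cis-promoter reporter transcription units were treated with chemical for 24 hours. Reporter mRNA was measured via RT-PCR with capillary electrophoresis, and activity was fitted in both directions relative to DMSO.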
# Chain of Bile acid receptor (Homo sapiens) (Q96RI1 whole entry, looked up): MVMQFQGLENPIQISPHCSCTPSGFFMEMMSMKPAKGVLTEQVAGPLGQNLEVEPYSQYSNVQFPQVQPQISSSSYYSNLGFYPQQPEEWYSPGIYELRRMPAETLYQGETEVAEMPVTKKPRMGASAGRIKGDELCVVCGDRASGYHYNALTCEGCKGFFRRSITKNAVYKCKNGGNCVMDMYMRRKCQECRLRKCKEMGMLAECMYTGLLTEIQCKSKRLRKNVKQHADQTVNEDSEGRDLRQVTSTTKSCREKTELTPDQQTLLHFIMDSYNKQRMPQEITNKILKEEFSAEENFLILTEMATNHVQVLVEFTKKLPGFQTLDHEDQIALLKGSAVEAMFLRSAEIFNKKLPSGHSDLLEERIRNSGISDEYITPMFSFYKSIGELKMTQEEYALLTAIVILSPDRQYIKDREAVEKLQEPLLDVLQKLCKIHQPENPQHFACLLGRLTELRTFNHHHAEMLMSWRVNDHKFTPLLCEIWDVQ
# Chain of Hypoxia-inducible factor 1-alpha (Homo sapiens) (Q16665 whole entry, looked up): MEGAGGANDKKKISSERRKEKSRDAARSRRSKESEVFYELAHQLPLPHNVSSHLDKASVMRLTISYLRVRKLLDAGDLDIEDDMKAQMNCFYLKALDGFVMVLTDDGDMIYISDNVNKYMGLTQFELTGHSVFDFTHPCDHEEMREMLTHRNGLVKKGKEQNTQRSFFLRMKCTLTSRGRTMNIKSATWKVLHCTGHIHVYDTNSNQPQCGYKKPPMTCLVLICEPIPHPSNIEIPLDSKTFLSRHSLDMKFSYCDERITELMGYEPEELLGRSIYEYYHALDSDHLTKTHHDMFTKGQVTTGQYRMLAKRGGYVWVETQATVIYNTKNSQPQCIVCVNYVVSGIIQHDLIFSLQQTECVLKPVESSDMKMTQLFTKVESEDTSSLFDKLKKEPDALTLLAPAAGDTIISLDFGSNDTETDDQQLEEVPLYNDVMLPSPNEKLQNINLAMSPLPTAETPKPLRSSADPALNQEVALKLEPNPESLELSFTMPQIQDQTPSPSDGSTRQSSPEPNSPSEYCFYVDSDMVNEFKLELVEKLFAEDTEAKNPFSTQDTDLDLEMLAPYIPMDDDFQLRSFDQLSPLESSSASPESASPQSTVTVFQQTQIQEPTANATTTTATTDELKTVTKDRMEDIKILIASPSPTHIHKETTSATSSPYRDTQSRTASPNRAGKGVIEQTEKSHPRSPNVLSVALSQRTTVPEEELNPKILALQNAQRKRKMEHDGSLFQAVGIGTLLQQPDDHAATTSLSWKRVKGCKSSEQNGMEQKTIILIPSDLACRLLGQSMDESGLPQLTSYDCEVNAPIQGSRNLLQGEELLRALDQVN
# Chain of Hepatocyte nuclear factor 6 (Homo sapiens) (Q9UBC0 whole entry, looked up, the tested form may be a part): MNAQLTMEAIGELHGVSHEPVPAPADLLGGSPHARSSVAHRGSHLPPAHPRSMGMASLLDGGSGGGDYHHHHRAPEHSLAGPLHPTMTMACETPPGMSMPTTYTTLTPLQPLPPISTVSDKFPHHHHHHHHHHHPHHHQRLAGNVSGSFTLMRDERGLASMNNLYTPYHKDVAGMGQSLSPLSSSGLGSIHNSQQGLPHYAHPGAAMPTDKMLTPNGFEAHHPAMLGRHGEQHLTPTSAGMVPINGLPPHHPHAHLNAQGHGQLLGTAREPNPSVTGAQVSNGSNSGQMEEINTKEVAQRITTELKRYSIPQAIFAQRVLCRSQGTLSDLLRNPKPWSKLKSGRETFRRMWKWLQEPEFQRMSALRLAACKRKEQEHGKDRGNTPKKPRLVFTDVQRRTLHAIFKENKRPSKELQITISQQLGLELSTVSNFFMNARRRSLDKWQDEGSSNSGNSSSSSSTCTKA
# Chain of Hepatocyte nuclear factor 3-beta (Homo sapiens) (Q9Y261 whole entry, looked up, the tested form may be a part): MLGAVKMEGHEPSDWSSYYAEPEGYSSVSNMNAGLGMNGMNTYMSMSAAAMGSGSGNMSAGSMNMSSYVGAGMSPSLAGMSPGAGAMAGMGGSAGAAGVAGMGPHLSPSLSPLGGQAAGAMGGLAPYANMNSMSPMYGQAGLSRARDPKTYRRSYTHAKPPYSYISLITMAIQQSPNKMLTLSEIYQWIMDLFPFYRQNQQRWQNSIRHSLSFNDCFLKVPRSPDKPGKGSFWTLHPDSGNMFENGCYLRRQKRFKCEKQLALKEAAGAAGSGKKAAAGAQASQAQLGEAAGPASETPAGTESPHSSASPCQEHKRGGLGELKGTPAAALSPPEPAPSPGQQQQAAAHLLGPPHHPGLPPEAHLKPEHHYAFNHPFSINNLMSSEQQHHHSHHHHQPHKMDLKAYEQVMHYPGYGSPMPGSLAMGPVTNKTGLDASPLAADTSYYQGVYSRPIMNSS
# Chain of Heat shock factor protein 1 (Homo sapiens) (Q00613 whole entry, looked up): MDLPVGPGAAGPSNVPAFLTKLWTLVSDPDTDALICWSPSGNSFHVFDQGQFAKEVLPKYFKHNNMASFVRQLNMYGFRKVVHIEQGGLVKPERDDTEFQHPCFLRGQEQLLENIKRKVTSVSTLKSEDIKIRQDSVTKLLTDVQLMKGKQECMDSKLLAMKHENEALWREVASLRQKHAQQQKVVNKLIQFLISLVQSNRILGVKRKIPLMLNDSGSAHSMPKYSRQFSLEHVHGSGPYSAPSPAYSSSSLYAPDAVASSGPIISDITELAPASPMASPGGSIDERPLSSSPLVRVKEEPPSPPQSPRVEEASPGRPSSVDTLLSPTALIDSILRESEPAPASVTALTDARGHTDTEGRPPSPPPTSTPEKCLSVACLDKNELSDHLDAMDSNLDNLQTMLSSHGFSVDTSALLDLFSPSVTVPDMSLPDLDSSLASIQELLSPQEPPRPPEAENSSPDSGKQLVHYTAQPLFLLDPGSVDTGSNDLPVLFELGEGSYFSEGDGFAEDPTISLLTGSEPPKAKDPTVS
smiles,measurement,setting,value
CS(=O)(=O)OCCCCOS(C)(=O)=O,outcome,[1],inactive
same,outcome,[2],inactive
same,outcome,[3],inactive
same,outcome,[4],inactive
same,outcome,[5],inactive
same,outcome,[6],inactive
same,outcome,[7],inactive
same,outcome,[8],inactive
same,outcome,[9],inactive
same,outcome,[10],inactive
same,outcome,[11],inactive
same,outcome,[12],inactive
same,outcome,[13],inactive
same,outcome,[14],inactive
same,outcome,[15],inactive
same,outcome,[16],inactive
O=C(O)c1cccnc1C(=O)O,outcome,[1],inactive
same,outcome,[2],inactive
same,outcome,[3],inactive
same,outcome,[4],inactive
same,outcome,[5],inactive
same,outcome,[17],inactive
same,outcome,[6],inactive
same,outcome,[7],inactive
same,outcome,[8],inactive
same,outcome,[9],inactive
same,outcome,[10],inactive
same,outcome,[11],inactive
same,outcome,[12],inactive
same,outcome,[14],inactive
same,outcome,[16],inactive
CC1(C)O[C@@H]2[C@@H](CO[C@@]3(COS(N)(=O)=O)OC(C)(C)O[C@@H]23)O1,outcome,[1],inactive
same,outcome,[2],inactive
same,outcome,[3],inactive
same,outcome,[4],inactive
same,outcome,[5],inactive
same,outcome,[6],inactive
same,outcome,[7],inactive
same,outcome,[8],inactive
same,outcome,[9],inactive
same,outcome,[10],inactive
same,outcome,[11],inactive
same,outcome,[12],inactive
same,outcome,[13],inactive
same,outcome,[14],inactive
same,outcome,[15],inactive
same,outcome,[16],inactive
same,outcome,[18],inactive
c1ccc2cc(Nc3ccc(Nc4ccc5ccccc5c4)cc3)ccc2c1,outcome,[1],inactive
same,outcome,[2],inactive
same,outcome,[3],inactive
same,outcome,[4],inactive
same,outcome,[17],inactive
same,outcome,[6],inactive
same,outcome,[7],inactive
same,outcome,[8],inactive
same,outcome,[9],inactive
same,outcome,[19],inactive
same,outcome,[20],inactive
same,outcome,[10],inactive
same,outcome,[11],inactive
same,outcome,[12],inactive
same,outcome,[13],inactive
same,outcome,[14],inactive
same,outcome,[15],inactive
same,outcome,[16],inactive
same,outcome,[18],inactive
CCc1cc(C(C)(C)C)c(O)c(C(C)(C)C)c1,AC50,[1],24.4 µM (active)
same,outcome,[2],inactive
same,outcome,[3],inactive
same,outcome,[4],inactive
same,outcome,[17],inactive
same,outcome,[6],inactive
same,outcome,[7],inactive
same,outcome,[8],inactive
same,outcome,[9],inactive
same,outcome,[19],inactive
same,outcome,[20],inactive
same,outcome,[10],inactive
same,outcome,[11],inactive
same,outcome,[12],inactive
same,outcome,[13],inactive
same,outcome,[14],inactive
same,outcome,[15],inactive
same,outcome,[16],inactive
same,outcome,[18],inactive
CCCC(=O)C(CC)Sc1ccoc1C (configuration not stated),outcome,[1],inactive
same,outcome,[2],inactive
same,outcome,[3],inactive
same,outcome,[4],inactive
same,AC50,[5],88.9 µM (active)
same,outcome,[17],inactive
same,outcome,[6],inactive
same,outcome,[7],inactive
same,outcome,[8],inactive
same,outcome,[9],inactive
same,outcome,[10],inactive
same,outcome,[11],inactive
same,outcome,[12],inactive
same,outcome,[13],inactive
same,outcome,[15],inactive
same,outcome,[16],inactive
same,outcome,[18],inactive
Nc1ccc(Cl)c([N+](=O)[O-])c1,outcome,[1],inactive
same,outcome,[2],inactive
same,outcome,[3],inactive
same,outcome,[4],inactive
same,outcome,[17],inactive
same,outcome,[6],inactive
same,outcome,[7],inactive
same,outcome,[8],inactive
same,outcome,[9],inactive
same,outcome,[19],inactive
same,outcome,[20],inactive
same,outcome,[10],inactive
same,outcome,[11],inactive
same,outcome,[12],inactive
same,outcome,[13],inactive
same,outcome,[14],inactive
same,outcome,[15],inactive
same,outcome,[16],inactive
OCC#CCO,outcome,[1],inactive
same,outcome,[2],inactive
same,outcome,[3],inactive
same,outcome,[4],inactive
same,outcome,[17],inactive
same,outcome,[6],inactive
same,outcome,[7],inactive
same,outcome,[8],inactive
same,outcome,[9],inactive
same,outcome,[19],inactive
same,outcome,[20],inactive
same,outcome,[10],inactive
same,outcome,[11],inactive
same,outcome,[12],inactive
same,outcome,[13],inactive
same,outcome,[14],inactive
same,outcome,[15],inactive
CCN(CCN)c1cccc(C)c1,outcome,[1],inactive
same,outcome,[2],inactive
same,outcome,[3],inactive
same,outcome,[4],inactive
same,outcome,[5],inactive
same,outcome,[6],inactive
same,outcome,[7],inactive
same,outcome,[9],inactive
same,outcome,[10],inactive
same,outcome,[11],inactive
same,outcome,[12],inactive
same,outcome,[14],inactive
same,outcome,[16],inactive
same,outcome,[18],inactive
